Our source for the binding signal values is PMC4242493, “Sequence specificity incompletely defines the genome-wide occupancy of Myc”.

Whole data set: some 33,000 sequences, median “normalized occupancy” near 0.075, cut for the highest 2% near 0.095. The sample as a whole holds a higher share of the highest values than the screen did.

Chain of MaxL homodimer (P61244 whole entry): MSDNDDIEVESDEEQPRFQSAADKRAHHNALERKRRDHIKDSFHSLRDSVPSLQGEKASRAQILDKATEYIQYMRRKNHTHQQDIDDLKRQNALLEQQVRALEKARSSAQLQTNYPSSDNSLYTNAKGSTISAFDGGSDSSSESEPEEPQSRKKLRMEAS

This test addresses MaxL homodimer (Homo sapiens, UniProt P61244 1-160). Kind of test: universal protein-binding microarray (PBM); PBS-based mixture, 10 nM His-tagged protein dimer, 2% milk, 200 ng/uL BSA, 50 ng/uL salmon testes DNA, 0.02% TX-100; detection with Alexa 488 anti-His antibody;; high values mean tight binding. The following applies: protein: recombinant; tags: C-terminal His-tag (pET21a); chain copies: 2; dsDNA, one strand shown. A digest of the protocol: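 Binding occupancy is a fluorescence intensity normalised to the intensity of the highest-ranked sequence word. Those intensities came from 8-mers on Agilent 4 x 44 K 'all 10-mer' universal arrays incubated with 10 nM His-tagged protein dimer. Bound protein was detected with 10 ng/μL fluorophore-conjugated anti-His antibody before scanning on a GenePix 4400A.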
On to CTGCACGC, for which the binding signal worked out at 0.0997 normalized occupancy.

For the sequence CCATGATC, the binding signal was 0.0848 normalized occupancy.

As for GATCACGA, the binding signal is 0.0786 normalized occupancy.

Take ATCTGATG: the binding signal turned out to be 0.0779 normalized occupancy.

Take AGCAGACA: the binding signal is 0.0774 normalized occupancy.

With GGTAACGA, the binding signal stood at 0.0778 normalized occupancy.

GACATGGA: the binding signal is 0.0844 normalized occupancy.

For ATTGCGAA, the binding signal was 0.074 normalized occupancy.

GATGAAAC: the binding signal came to 0.0811 normalized occupancy.

For ATATGGGA, the binding signal was found to be 0.0957 normalized occupancy.

With CTCCCTCC, the binding signal stood at 0.0789 normalized occupancy.

On to GACAGACC, for which the binding signal came out at 0.0741 normalized occupancy.

TCGCACGA: the binding signal was 0.0806 normalized occupancy.

AAGCGTCA: the binding signal amounted to 0.0737 normalized occupancy.

As to AACCATGT, the binding signal worked out at 0.0862 normalized occupancy.

For AAATGCAG, the binding signal was 0.0778 normalized occupancy.

For the sequence CTCGATAC, the binding signal was determined as 0.0749 normalized occupancy.

As for ATGCGTGG, the binding signal was determined as 0.106 normalized occupancy.

As to ATCATGCC, the binding signal was 0.0958 normalized occupancy.

As for AATGCGCC, the binding signal amounted to 0.0731 normalized occupancy.

As for ACACATGT, the binding signal was 0.127 normalized occupancy.

With ATGTAGGC, the binding signal turned out to be 0.0776 normalized occupancy.

With GATTTGAC, the binding signal was 0.0751 normalized occupancy.

As to CCATGGCC, the binding signal is 0.0766 normalized occupancy.

On to CGTTATAA, for which the binding signal is 0.079 normalized occupancy.

AAAATTAG: the binding signal turned out to be 0.0735 normalized occupancy.

Turning to AGTGCCTC, the binding signal amounted to 0.0729 normalized occupancy.

Turning to AGCGTGCG, the binding signal was 0.109 normalized occupancy.

Turning to GCACGTCC, the binding signal stood at 0.0788 normalized occupancy.

As for AGAGTGGG, the binding signal was 0.0749 normalized occupancy.

For the sequence ACATGGGG, the binding signal came to 0.101 normalized occupancy.

Turning to AACATTTA, the binding signal came to 0.0795 normalized occupancy.

With ACCCGCTG, the binding signal came to 0.0761 normalized occupancy.

For the sequence AGCGCACG, the binding signal worked out at 0.0877 normalized occupancy.

Turning to ACACGCCA, the binding signal amounted to 0.0895 normalized occupancy.

As to ACGCGCGC, the binding signal came out at 0.0821 normalized occupancy.

Turning to ACCCAAAG, the binding signal was found to be 0.072 normalized occupancy.

As to AACCATGA, the binding signal is 0.0836 normalized occupancy.

For GACCATAC, the binding signal is 0.0805 normalized occupancy.

Regarding ATGGTAGG, the binding signal came out at 0.0818 normalized occupancy.

As to CATGTATC, the binding signal turned out to be 0.0975 normalized occupancy.

Turning to ACATGACA, the binding signal stood at 0.089 normalized occupancy.

Regarding GAAATCAA, the binding signal was determined as 0.075 normalized occupancy.

Take AACGTACT: the binding signal amounted to 0.0746 normalized occupancy.

Take ATATGCTG: the binding signal is 0.0875 normalized occupancy.

As for GTTACGTA, the binding signal amounted to 0.0751 normalized occupancy.

Turning to ATGGCTCA, the binding signal turned out to be 0.0798 normalized occupancy.

As for GCGTGGCC, the binding signal came to 0.0977 normalized occupancy.

For the sequence AATGCGCA, the binding signal was determined as 0.0804 normalized occupancy.

As for GCACGTAC, the binding signal was 0.0883 normalized occupancy.

Consider CGCGCACG, for which the binding signal was 0.0959 normalized occupancy.

Regarding CTATGCTC, the binding signal was 0.0822 normalized occupancy.

For AGCATTGA, the binding signal turned out to be 0.0777 normalized occupancy.

Regarding CCTCGTGC, the binding signal was 0.133 normalized occupancy.

As for ATGTCACC, the binding signal turned out to be 0.08 normalized occupancy.

Consider CATGTGAA, for which the binding signal worked out at 0.127 normalized occupancy.

Take GAGGTGGC: the binding signal was 0.0764 normalized occupancy.

Regarding CCGCGTGC, the binding signal came out at 0.145 normalized occupancy.

For GAACATGA, the binding signal was 0.0904 normalized occupancy.

Consider CCATGTGC, for which the binding signal was found to be 0.209 normalized occupancy.

Consider GAACATAC, for which the binding signal was determined as 0.0829 normalized occupancy.

For the sequence AGCACACG, the binding signal worked out at 0.0942 normalized occupancy.

In the case of CCCGTGTA, the binding signal came out at 0.0861 normalized occupancy.

On to ATTAGTCA, for which the binding signal is 0.0775 normalized occupancy.

Consider CATGTTGC, for which the binding signal came to 0.0999 normalized occupancy.

Take GGCATGTA: the binding signal came to 0.0812 normalized occupancy.

For the sequence CGTGGTCC, the binding signal stood at 0.0896 normalized occupancy.

As to GATGACCA, the binding signal is 0.0763 normalized occupancy.

For CCCCATGA, the binding signal was 0.0895 normalized occupancy.

Regarding CGACGTCA, the binding signal turned out to be 0.0748 normalized occupancy.

For AGGTGACC, the binding signal is 0.0766 normalized occupancy.

As for ACGTGTCG, the binding signal was determined as 0.106 normalized occupancy.

Take AGTTTTTG: the binding signal was found to be 0.0729 normalized occupancy.

Turning to GCGCACGC, the binding signal is 0.0964 normalized occupancy.

As to AAACGAGG, the binding signal came out at 0.081 normalized occupancy.

In the case of GTTTCGCA, the binding signal came out at 0.0757 normalized occupancy.

As for CGAATAAA, the binding signal worked out at 0.0729 normalized occupancy.

GACCAGCA: the binding signal came out at 0.0755 normalized occupancy.

Turning to ACTTTAAG, the binding signal worked out at 0.0722 normalized occupancy.

As for ACAGCGTG, the binding signal is 0.123 normalized occupancy.

Take CCAGGTAA: the binding signal was 0.0729 normalized occupancy.

Consider AAGCATCA, for which the binding signal came out at 0.076 normalized occupancy.

As for CAATGCTC, the binding signal is 0.0774 normalized occupancy.

In the case of AACCTAAC, the binding signal is 0.0728 normalized occupancy.

With CTATGTAC, the binding signal came to 0.0847 normalized occupancy.

CCGTGGAG: the binding signal is 0.0796 normalized occupancy.

With AGCATGAC, the binding signal stood at 0.0962 normalized occupancy.

GGACCCCA: the binding signal was determined as 0.0794 normalized occupancy.

As for CTCCAGTA, the binding signal amounted to 0.0743 normalized occupancy.

As for CACCTGGG, the binding signal came to 0.0841 normalized occupancy.

In the case of AGAGTTAA, the binding signal came to 0.0737 normalized occupancy.

As to GCGAGCAA, the binding signal stood at 0.0723 normalized occupancy.

Consider CACGTTAG, for which the binding signal amounted to 0.105 normalized occupancy.

For the sequence GTATGGGA, the binding signal worked out at 0.0804 normalized occupancy.

Consider ACAACATC, for which the binding signal worked out at 0.0778 normalized occupancy.

ACGATTAG: the binding signal came to 0.0719 normalized occupancy.

On to CTACTGTC, for which the binding signal was 0.0719 normalized occupancy.

Regarding ACATGGGT, the binding signal was 0.1 normalized occupancy.

Consider CCACGAGG, for which the binding signal came out at 0.182 normalized occupancy.

GCGTGGCA: the binding signal stood at 0.121 normalized occupancy.

For the sequence ATAATGAC, the binding signal came out at 0.0804 normalized occupancy.

Turning to CAGGTGCG, the binding signal was 0.0849 normalized occupancy.

Regarding AACAGCAC, the binding signal came to 0.0765 normalized occupancy.

For the sequence CACGTTAA, the binding signal was determined as 0.0921 normalized occupancy.

Regarding AGCGCATA, the binding signal amounted to 0.0757 normalized occupancy.

In the case of CACGTGGC, the binding signal is 0.837 normalized occupancy.

As to GAATTACC, the binding signal stood at 0.072 normalized occupancy.

For ACAACACG, the binding signal is 0.0955 normalized occupancy.

Turning to GCATGTGA, the binding signal was determined as 0.157 normalized occupancy.

For the sequence CATGCTCC, the binding signal came out at 0.105 normalized occupancy.

With AAATGGGG, the binding signal is 0.0777 normalized occupancy.

With ACCCCATA, the binding signal was determined as 0.0838 normalized occupancy.

AAAGCATC: the binding signal turned out to be 0.0796 normalized occupancy.

For the sequence CCGCATTC, the binding signal amounted to 0.072 normalized occupancy.

For the sequence GATGTAGA, the binding signal was 0.0799 normalized occupancy.

For the sequence GATGTACA, the binding signal was determined as 0.0827 normalized occupancy.

For GCCATGGC, the binding signal was 0.0823 normalized occupancy.

With CACACGCG, the binding signal worked out at 0.124 normalized occupancy.

For the sequence CTCGTGAA, the binding signal turned out to be 0.0894 normalized occupancy.

Regarding ACACATGG, the binding signal came to 0.159 normalized occupancy.

With CCACGGGA, the binding signal stood at 0.0794 normalized occupancy.

Consider ACCATGCC, for which the binding signal is 0.0954 normalized occupancy.

For CGGCAAGC, the binding signal turned out to be 0.0718 normalized occupancy.

With TGATTCCA, the binding signal was found to be 0.0829 normalized occupancy.

Turning to GATTGGGA, the binding signal turned out to be 0.076 normalized occupancy.

For the sequence TATATGCA, the binding signal turned out to be 0.0896 normalized occupancy.

CGCGTGTC: the binding signal was found to be 0.115 normalized occupancy.

For the sequence ATGCATCA, the binding signal came out at 0.0872 normalized occupancy.

With ATGCTATA, the binding signal worked out at 0.0889 normalized occupancy.

As for ACTAACCT, the binding signal stood at 0.0752 normalized occupancy.

As for CAGAGACC, the binding signal was 0.0727 normalized occupancy.

Consider CATCATGA, for which the binding signal stood at 0.0846 normalized occupancy.

As to GATGCTAC, the binding signal is 0.081 normalized occupancy.

On to ACATGATC, for which the binding signal stood at 0.101 normalized occupancy.

In the case of TAGTGGCA, the binding signal worked out at 0.0787 normalized occupancy.

For the sequence CATGGGGA, the binding signal is 0.1 normalized occupancy.

For ATGTGAGC, the binding signal is 0.0803 normalized occupancy.

As for AGTGTTCA, the binding signal stood at 0.0774 normalized occupancy.

For ACATGACC, the binding signal is 0.0952 normalized occupancy.

As to TCGTTCCA, the binding signal stood at 0.0775 normalized occupancy.

For ATCATGGC, the binding signal was 0.0863 normalized occupancy.

Consider CATGCGGA, for which the binding signal turned out to be 0.126 normalized occupancy.

On to GCGACAGA, for which the binding signal came to 0.0794 normalized occupancy.

Regarding CAGGTCAG, the binding signal was 0.0752 normalized occupancy.

For AGACAGAA, the binding signal is 0.0751 normalized occupancy.

In the case of AGATAGGC, the binding signal came to 0.078 normalized occupancy.

Turning to ACCACGGC, the binding signal worked out at 0.0743 normalized occupancy.

On to GCCCCCCC, for which the binding signal was found to be 0.0757 normalized occupancy.

Regarding GCAGGTAA, the binding signal amounted to 0.0753 normalized occupancy.

For the sequence CCGTGATC, the binding signal was found to be 0.0778 normalized occupancy.

Regarding ACAGCATA, the binding signal is 0.0896 normalized occupancy.

As to AAAGCGTT, the binding signal was 0.0746 normalized occupancy.

With CACGCACA, the binding signal was determined as 0.0923 normalized occupancy.

Regarding CCGTGCGC, the binding signal was 0.0813 normalized occupancy.

In the case of ACCATGCA, the binding signal came to 0.0972 normalized occupancy.

As to GTTCGTAA, the binding signal was determined as 0.0774 normalized occupancy.

Consider ACATGAGC, for which the binding signal is 0.0906 normalized occupancy.

As for CAAGCATA, the binding signal was determined as 0.0775 normalized occupancy.

As to AACGAGTA, the binding signal came to 0.077 normalized occupancy.

Regarding ATCATGCA, the binding signal amounted to 0.0894 normalized occupancy.

In the case of CTCCATGC, the binding signal was 0.0969 normalized occupancy.

Regarding ACGTGTTA, the binding signal came to 0.109 normalized occupancy.

As for ATATGCAC, the binding signal stood at 0.092 normalized occupancy.

As to ACCACGTG, the binding signal turned out to be 0.773 normalized occupancy.

Regarding ACTCACAT, the binding signal came out at 0.0886 normalized occupancy.

For AAAACGTT, the binding signal stood at 0.0743 normalized occupancy.

Take GGACCGAC: the binding signal worked out at 0.0727 normalized occupancy.

AGGATGAC: the binding signal was found to be 0.0813 normalized occupancy.

With AACCCGTG, the binding signal was 0.0816 normalized occupancy.

On to ACCTCGTA, for which the binding signal came out at 0.0827 normalized occupancy.

For TAGTTTGA, the binding signal worked out at 0.0723 normalized occupancy.

For AATGTGGA, the binding signal was 0.0903 normalized occupancy.

On to CACCTGTC, for which the binding signal came out at 0.0839 normalized occupancy.
